Data on 13 compounds can be found in PubChem BioAssay (NCI).

The panel holds about 83,000 compounds, 20% with a hit somewhere; the sample as a whole holds those more often.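 Note: values are percent growth. 100 is the growth of untreated cells, values between 100 and 0 indicate rising inhibition; between -100 and 0 indicates cell death.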 Values without a mark were called inactive. The source made the active and inactive calls. Rule for the calls: active = growth percent below 10; inactive = the rest.

In the assay the test system is HOP-92 NSCLC. The assay is described as follows: NCI-60 one-dose screen, 48 h (100 = growth as untreated, 0 = no growth, -100 = all killed). Particulars: 10 µM unless noted.
Take `COc1ccc(/C=C/C(=O)N2CCC(O)CC2)cc1OC1CCCC1`: the growth is 95.7%.
Consider `CCCCOC(=O)C1OC(Oc2ccc3c(C)cc(=O)oc3c2)[C@@H](OC(C)=O)C(OC(C)=O)C1OC(C)=O` (stereo partly drawn), for which the growth was 98.3%.
Under `CC(=O)OC[C@H](O)[C@@]1(O)CC[C@H]2[C@@H]3CCC4=CC(=O)CC[C@]4(C)[C@H]3[C@@H](O)C[C@@]21C` stands 81.7%; under `CCOC(=O)c1[nH]c2cc(Cl)ccc2c1[C@@H](C(=O)NC(C)(C)C)N(CC)C(=O)CCCCC#Cc1cccc2c1CN(C1CCC(=O)NC1=O)C2=O` (stereo partly drawn), 6.15% (active).
The same measure for `O=c1oc2ccccc2cc1-c1csc(N=Nc2c(O)[nH]c3ccc(Cl)cc23)n1`: 114%; for `CCN1CCN(c2nc3ccccc3c3c(=O)c4cc(F)ccc4sc23)CC1`: 40.2%.
The same measure for `COc1cc2oc(-c3ccc(O)cc3)cc(=O)c2c(O)c1I`: 113%.
On to `COc1ccc(NS(=O)(=O)c2ccc(-c3cnc(C4CC4)o3)cc2)cc1`, for which the growth is 63%.
Under `O=C(N/N=C(\CS(=O)(=O)c1ccccc1)c1cc2cc(Br)ccc2oc1=O)c1ccccc1` stands 111%.
`C[C@]1(CO)C[C@@H](O)C[C@]2(C)[C@@H]1CC[C@@]13C[C@@H]4[C@@H](C[C@H]12)[C@]4(C)C3`: the growth is 103%.
The same measure for `O=C(NC1CC1)c1cc2n(n1)CC(c1ccccc1)N2` (stereo not drawn): 85.3%.
The same measure for `Cc1cccc2c(=O)c3c(sc12)c(NCCNCCO)nc1ccccc13`: 33.1%.
Consider `COC(=O)[C@@]12CC[C@@H](C)[C@]3(C[C@@H](c4ccoc4)OC3=O)[C@H]1CC[C@@H]1O[C@@]12C`, for which the growth is 92.4%.
